# From PubChem
# The list is not random: actives were taken first. Their share in the collection is about 2%.
# PREPL inhibitor – human PREPL enzyme inhibition; hit rate 0.68% among 320,000; recombinant PREPL, fluorescence polarization activity-based probe; inhibition, % at 5.96 µM; AID 2751; Q4J6C6; in the data active means inhibition above about 43%
# LYPLA1 counter – blocks human lysophospholipase 1, a PME1 counter-screen; recombinant LYPLA1, FP-Rh probe fluorescence polarization; inhibition, % at 5.9 µM; hit rate 0.16% among 320,000; AID 2174;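 active means inhibition above the mean of all tested compounds plus 3 SD, set per campaign, cut at about 14% in these data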;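 further: inhibitors block serine hydrolase probe labeling of LYPLA1 so polarization falls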
# PME-1 inh – PME-1 (human) inhibition | recombinant PME-1, FP-Rh probe fluorescence polarization | inhibition, % at 5.9 µM | hit rate 0.53% among 320,000 | AID 2130;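 active means inhibition above the campaign mean of all compounds plus 3 SD, cut at about 26% in these data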;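 further: competitive labeling of PME-1 active site by serine hydrolase directed probe; inhibitors block probe labeling so polarization falls and inhibition rises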
# Target sequence (Q9Y570 whole entry, looked up): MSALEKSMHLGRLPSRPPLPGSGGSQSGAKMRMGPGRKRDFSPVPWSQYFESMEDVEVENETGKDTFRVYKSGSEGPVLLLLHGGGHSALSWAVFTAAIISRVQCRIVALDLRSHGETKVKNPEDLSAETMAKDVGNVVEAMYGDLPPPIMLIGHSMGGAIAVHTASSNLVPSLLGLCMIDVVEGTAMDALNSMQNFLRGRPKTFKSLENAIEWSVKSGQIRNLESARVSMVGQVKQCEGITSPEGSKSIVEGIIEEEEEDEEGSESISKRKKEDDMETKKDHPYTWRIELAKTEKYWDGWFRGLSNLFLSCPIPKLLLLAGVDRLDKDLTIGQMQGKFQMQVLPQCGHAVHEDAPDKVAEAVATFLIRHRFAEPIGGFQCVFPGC
# GSTO1 inh – GSTO1 inhibition, counter-screen for RBBP9 inhibitors | recombinant GSTO1, activity-based probe fluorescence polarization | inhibition, % at 5.96 µM | hit rate 1.1% among 300,000 | AID 1974;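 active means inhibition above the campaign mean inhibition plus 3 SD, cut at about 35% in these data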
# LYPLA2 inh – counter-screen for PME1 inhibitors: inhibitors of human LYPLA2; hit rate 0.38% among 320,000; recombinant LYPLA2, FP-Rh probe fluorescence polarization; O95372; AID 2177; inhibition, % at 5.9 µM;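 active means inhibition above the screen-wide mean plus 3 SD, limit set per campaign, cut at about 26% in these data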
# Target sequence (O95372 whole entry, looked up): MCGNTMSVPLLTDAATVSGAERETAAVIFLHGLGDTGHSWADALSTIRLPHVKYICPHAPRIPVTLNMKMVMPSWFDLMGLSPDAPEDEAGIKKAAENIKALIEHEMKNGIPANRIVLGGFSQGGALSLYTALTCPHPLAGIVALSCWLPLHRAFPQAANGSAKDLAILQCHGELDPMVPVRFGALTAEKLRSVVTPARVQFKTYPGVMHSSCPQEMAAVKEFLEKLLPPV
# Fam108B counter – blocks mouse Fam108B hydrolase in RBBP9 counter-screen; AID 1947; hit rate 0.33% among 300,000; inhibition, % at 9.51 µM; recombinant Fam108B, FP-Rh probe fluorescence polarization;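 active means inhibition above the screen mean inhibition plus 3 SD, computed separately per campaign, cut at about 18% in these data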;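 further: inhibitors lower polarization as less probe binds the enzyme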
# LYPLA2 conf – LYPLA2 (human) inhibition, confirmation counter-screen; inhibition, % at 5.9 µM; AID 2232; shares compounds with LYPLA2 inh; recombinant LYPLA2, FP-Rh probe fluorescence polarization; hit rate 72% among 1,100;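 active means mean inhibition across replicates above the hit cutoff set in the primary screen, cut at about 26% in these data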;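 further: blocked labeling of the enzyme by serine hydrolase FP-Rh probe lowers polarization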
# LYPLA2 ABPP – blocks human acyl-protein thioesterase 2 in gel ABPP; shares compounds with LYPLA2 inh; rhLYPLA2 in mouse brain proteome, gel ABPP FP-Rh; inhibition, % at 20 µM; hit rate 30% among 150; AID 652029;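 active means inhibition of LYPLA2 enzyme probe labeling above about 50%, limit read from the data; inactive means inhibition below that limit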;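 further: loss of FP-Rh probe labeling of the LYPLA2 gel band measured as band density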
# Hits are given with their value; - = inactive; . = no result shown.
SMILES,PREPL inhibitor,LYPLA1 counter,PME-1 inh,GSTO1 inh,LYPLA2 inh,Fam108B counter,LYPLA2 conf,others
CC(=O)N1c2ccc(S(=O)(=O)N3CCCC3)cc2CC1C(=O)NCc1ccccc1F (centres undefined),-,-,-,-,-,-,.,
NS(=O)(=O)c1ccc(CCNc2ccnc3cc(Cl)ccc23)cc1,-,-,-,-,-,-,.,
CC12CCC(c3c(C(=O)N4CCOCC4)nn(-c4ccccc4)c31)C2(C)C (centres undefined),-,-,-,-,27.6,-,-,
COc1ccc(CNC(=O)c2ccc(N3CCC4(CC3)CC(c3ccc(Cl)cc3)=NO4)c([N+](=O)[O-])c2)cc1,-,-,-,-,-,-,.,
Cc1ccc2[nH]c3c(N4CCN(Cc5ccccc5)CC4)ncnc3c2c1,-,-,-,-,-,-,.,
CN(C(=O)c1ccc(NC(=O)Cc2ccc(NC(=O)C3CCCN(C(=O)CCc4ccccc4)C3)cc2)cc1)C1CC1 (centres undefined),-,-,-,.,58,.,50,LYPLA2 ABPP=-
CCn1c(CNC(=O)c2cccc(C)c2)nnc1SCC(=O)Nc1nnc(C)s1,-,-,-,-,-,-,.,
CCOc1ccc(C(CC(=O)O)NC(=O)Cc2ccc(Cl)cc2)cc1 (centres undefined),-,-,-,-,-,-,.,
Cc1ccc(NC(=O)CCC(=O)OCC(=O)c2ccc(Oc3ccc([N+](=O)[O-])cc3)cc2)cc1C,-,-,-,-,36,-,-,
Cc1ccccc1N1CCN(C(=O)c2cc(C3CC3)nn2-c2ccccc2)CC1,-,-,-,.,-,.,.,
COc1ccc(N2CCN(C(=O)c3ccc4c(c3)CCN4S(=O)(=O)c3ccccc3)CC2)cc1,-,-,-,-,35,-,41,
COc1ccc(-c2cc(=O)[nH]c(NCc3ccccc3)n2)cc1,-,-,-,-,-,-,.,
CC(C(=O)Nc1nc(-c2ccc(F)cc2)cs1)N1C(=O)C2CC=CCC2C1=O (centres undefined),-,-,-,.,-,.,.,
C[C@H](CO)N1C[C@H](C)[C@@H](CN(C)Cc2ccc(-c3ccccc3)cc2)Oc2c(NC(=O)Nc3ccc4c(c3)OCO4)cccc2C1=O,-,.,.,.,.,.,.,
O=[N+]([O-])c1ccccc1-c1nc(-c2ccc(Br)o2)no1,-,-,-,-,32,-,29,
O=[N+]([O-])c1cccnc1SCc1ccccc1,-,-,-,-,37.7,-,48.7,
Cc1cc(C)nc(Nc2ccc(N3CCOCC3)cc2)n1,-,-,-,-,-,-,.,
O=C(COc1ccc2ccccc2c1)NCC(=O)N/N=C/c1ccco1,-,-,-,-,30,-,-,
COc1ccc(N2CCN(C(=O)c3ccc(CSc4ccccc4)cc3)CC2)cc1,-,-,-,-,30,-,42,
O=[N+]([O-])c1ccc(Oc2cccc3cccnc23)c(Cl)c1,-,-,-,-,28,-,-,
C=CCOc1ccc(C(=O)c2ccccc2)c(OCC(=O)NC2(C#N)CCCC2)c1,-,-,-,-,-,-,.,
COc1cccc(NC(=O)CN2C(=O)COc3ccc(C)cc32)c1,-,-,-,-,31,-,29,
Cn1c(=O)c2c(ncn2CC(=O)N/N=C/C(Br)=C/c2ccccc2)n(C)c1=O,-,-,-,-,27,-,39,
Cc1cc2c(NC(=O)Nc3ccc(F)cc3)cccc2nn1,-,-,-,-,44,-,54,LYPLA2 ABPP=-
O=C(COC(=O)CCc1ccc(S(=O)(=O)N2CCOCC2)cc1)Nc1ccccc1OC(F)F,-,.,.,.,.,.,.,
SMILES,PREPL inhibitor,LYPLA1 counter,PME-1 inh,GSTO1 inh,LYPLA2 inh,Fam108B counter,LYPLA2 conf,others
COC(=O)CCC(=O)OC1(C)C(=O)C2=CN(Cc3ccco3)C(c3ccc(OC)cc3)=CC2=C(Br)C1=O (centres undefined),-,-,-,-,-,-,.,
CC1(C)CC(NC(=O)c2cc(S(=O)(=O)N3CCOCC3)ccc2Cl)CC(C)(C)N1,-,.,.,.,.,.,.,
O=C(CN(C(=O)CNC(=O)c1cccs1)c1ccc(F)cc1)NC1CCCCC1,-,-,-,-,-,-,.,
O=C(NCCCO)NC12CC3CC(CC(C3)C1)C2,-,-,-,-,-,-,.,
Cc1cc(OCC(=O)Nc2ccc(CN3CCOCC3)cc2)c2c(C)cc(=O)oc2c1,-,-,-,-,43,-,48,
O=C(COc1ccccc1)Nc1nc2cc3c(cc2s1)OCO3,-,-,-,-,-,-,.,
Cc1ccc(C(=O)Nc2cccc(C(=O)NC3CCCCC3)c2)cc1,-,-,-,-,30.1,-,30.9,
Cc1cc(C)c(C)c(S(=O)(=O)NCc2ccc(C(=O)NCC3CCCO3)cc2)c1C (centres undefined),-,-,-,-,-,-,.,
CCCCCC1CC(CC(=O)Nc2ccc([N+](=O)[O-])cc2)OC1=O (centres undefined),-,-,-,-,34.6,-,36.8,
COc1ccc(N2CCN(C(=O)c3ccc(NS(=O)(=O)c4ccccc4)cc3)CC2)cc1,-,-,-,-,37,-,34,
O=C(CNc1ccc2ccccc2c1)N/N=C/c1ccncc1,-,-,-,-,-,-,.,
COc1ccc(N2CCN(C(=O)c3c(-c4c(F)cccc4Cl)noc3C)CC2)cc1,-,-,-,-,-,-,.,
COc1ccc(Cl)cc1NC(=O)CN(C)C(=O)c1ccc(-n2cncn2)cc1,-,.,.,.,.,.,.,
COc1cccc(CCN2CCC(CNS(=O)(=O)c3cc(-c4cc(C)no4)ccc3C)CC2)c1,-,-,-,-,28,-,35,
O=C1COc2ccc(C(=O)COC(=O)c3ccccc3F)cc2N1,-,.,.,.,.,.,.,
OC(COCc1cccs1)CN1CCN(c2cccc(C(F)(F)F)c2)CC1 (centres undefined),-,-,-,-,34.2,-,28.9,
Cc1ccc(S(=O)(=O)Nc2cccc(-n3cnnn3)c2)cc1C(=O)O,-,-,-,-,33.0,-,-,
COC(=O)c1ccc(NC(=O)C(=O)N2CCN(C(=S)Nc3cccc(C)c3C)CC2)cc1,-,-,-,-,50.3,-,42.4,
Cc1cc(C(=O)OCC(=O)c2cccs2)c2ccccc2n1,-,-,-,-,31.0,-,42.7,
COc1ccc(N2CCN(C(=O)c3ccc(S(=O)(=O)NCc4ccco4)cc3)CC2)cc1,-,-,-,.,32,.,38,
COc1ccc(CNC(=O)c2ccc(N3CCC4(CC3)CC(c3ccc(Cl)cc3)=NO4)c(N)c2)cc1,-,-,-,-,40,-,41,
